Gal4-VP16 FLuc: counter-screen for ROR gamma inhibitors: Gal4-VP16 reporter; AID 2546; 310,000 compounds, 3.5% hits; Drosophila S2 Gal4-VP16 UAS-luciferase, luminescence, 20 h; Potency, µM (series often up to 53.6 µM), hits mostly inhibitors;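 note: Gal4-VP16 expression switched on by copper sulfate through the metallothionein promoter; nearly all actives have a fitted effect of over 50% in size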
RORgamma inh: ROR gamma (mouse) transcription inhibition. P51450. AID 2551. Drosophila S2 Gal4-RORgamma UAS-luciferase reporter, 20 h. 310,000 compounds, 5.4% hits. Potency, µM (highest dose often 53.6 µM), usual class: inhibitors; note: nearly all actives have a fitted effect of over 60% in size
Target sequence (P51450 whole entry, looked up, the tested form may be a part): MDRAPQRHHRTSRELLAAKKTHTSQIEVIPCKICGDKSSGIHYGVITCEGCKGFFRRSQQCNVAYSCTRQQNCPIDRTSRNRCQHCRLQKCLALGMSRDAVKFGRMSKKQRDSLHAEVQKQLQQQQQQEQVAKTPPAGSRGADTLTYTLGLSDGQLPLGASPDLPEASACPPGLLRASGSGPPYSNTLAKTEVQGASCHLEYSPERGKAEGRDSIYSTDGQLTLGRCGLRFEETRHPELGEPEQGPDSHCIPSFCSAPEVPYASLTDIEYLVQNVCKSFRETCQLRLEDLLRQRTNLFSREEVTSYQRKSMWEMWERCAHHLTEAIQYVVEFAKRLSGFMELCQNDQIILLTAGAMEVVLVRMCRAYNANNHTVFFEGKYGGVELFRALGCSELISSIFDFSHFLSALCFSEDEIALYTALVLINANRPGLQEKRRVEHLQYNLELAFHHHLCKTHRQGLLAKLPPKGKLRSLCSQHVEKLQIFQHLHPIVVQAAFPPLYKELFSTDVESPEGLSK
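Compounds are pin-transferred onto Drosophila Schneider cells expressing a copper-inducible Gal4–ROR gamma transactivation domain fusion. After 1 hr, copper sulfate is added to 700 uM final; luciferase is read 20 hr later.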
TDP1 cell CPT: DT40-hTDP1 cell growth loss with CPT. chicken DT40 Tdp1-/-;hTDP1 cells + 20 nM CPT, ATP luminescence, 48 h. Potency, µM (highest dose often 46.2 µM), usual class: inhibitors. 420,000 compounds, 12% hits. AID 686979; note: nearly all actives have a fitted effect of over 55% in size
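Cell growth measured by CellTiter-Glo luminescence after a minimum 48 h, 37 C compound exposure with 20 nM CPT in Tdp1-knockout DT40 cells stably expressing hTDP1, seeded 400/well; qHTS titration format.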
TDP1 cell noCPT: qHTS for Inhibitors of human tyrosyl-DNA phosphodiesterase 1 (TDP1): qHTS in cells in absence of CPT | DT40 Tdp1-/- hTDP1 cells, no CPT, ATP luminescence, 48 h | Potency, µM (highest dose often 46.2 µM), most hits filed as inhibitors | 420,000 compounds, 15% hits; note: nearly all actives have a fitted effect of over 55% in size
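Seeded 400 DT40-hTDP1 cells/well (vehicle DMSO, no 20 nM CPT); pinned compounds; ≥48 hr at 37 °C; CellTiter-Glo luminescence as viability measure.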
ELG1 repair inh: inhibitors of ELG1-dependent DNA repair in HEK293T cells; HEK293T ELG1-luciferase reporter, luminescence, 16 h; DNA damage induced by 5-fluorouridine; Potency, µM (series often up to 46.1 µM), most hits filed as inhibitors; 330,000 compounds, 2.3% hits; AID 504467; note: nearly all actives have a fitted effect of over 55% in size
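5-Fluorouridine DNA damage + compound/DMSO, 2,000 cells/well, 16 h, 37 °C/5% CO2. ONE-Glo, 30 min RT, luminescence. Readout = decrease in reporter signal.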
IL1B secr inh: inflammasome signaling inhibition, IL-1 beta readout; THP-1 LPS/ATP IL-1B secretion, AlphaLISA, 16 h; active compounds read low; activity change, % at 57.5 µM; 360,000 compounds, 4.7% hits; in the data active = activity change below about -50%; inconclusive = mostly about -30% to -49%
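THP-1 cells pretreated 1 hr with compounds (up to 57.5 uM final), then stimulated with LPS (250 ng/mL final) plus ATP (1.25 mM final); secreted IL-1B measured by AlphaLISA after 16 hr, decreased signal indicating inhibition.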
Hits are given with their value; . = inactive; ? = inconclusive; / = no result given. Most compounds without a hit are left out; they make up all but 21% or so of the library. Unless noted, calls come from the whole dose curve; as a rule, active = well fitted curve in the direction sought with a large enough effect; inconclusive = small, poorly fitted or top-dose-only effect, or another doubt; inactive = no such curve, though single readings can be large; an effect the other way counts as inactive or inconclusive.

SMILES	Gal4-VP16 FLuc	RORgamma inh	TDP1 cell CPT	TDP1 cell noCPT	ELG1 repair inh	IL1B secr inh
COc1cccc(NC(=O)/C=C/c2ccc([N+](=O)[O-])cc2)c1	.	.	.	.	?	.
CC1(C)C(C=C(Cl)Cl)C1C(=O)N1CCN(Cc2ccccc2)CC1 (stereo unspecified)	.	?	.	?	?	-51
Cc1ccc(NC(=O)C(=O)NCC(c2cccnc2)N2CCN(C)CC2)cc1F (stereo unspecified)	/	/	.	.	/	/
CCNC(=O)C1CCCN(C(=O)c2c(-c3ccccc3)noc2C)CC1 (stereo unspecified)	/	/	.	.	/	.
CCCn1c(=O)c2ccccc2n2c(Sc3nnnn3-c3ccccc3)nnc12	.	.	?	23.1µM	.	.
CC(C)c1ccc(NC(=O)C2Cc3c(-c4cccc(C(N)=O)c4)ccnc3O2)cc1 (stereo unspecified)	/	/	16µM	?	/	?
COc1cccc(/C=N/NC(=O)c2[nH]c(C)c(C(=O)N/N=C/c3cccc(OC)c3O)c2C)c1O	?	.	5.17µM	3.26µM	?	.
COc1ccccc1-c1cccc(-c2nc(C(=O)Nc3nccs3)cc3c2[C@@H](CCO)N(C(C)=O)C3)c1	/	/	?	?	/	.
COc1ccc(C2c3c(oc4ccccc4c3=O)C(=O)N2c2nc(C)c(C)s2)cc1 (stereo unspecified)	/	/	.	.	/	/
CC1(C(=O)NS(=O)(=O)c2ccc(Br)cc2)CCN1C(=O)c1cccc(F)c1 (stereo unspecified)	/	/	.	.	/	.
CCCn1c(NC(=S)Nc2ccccc2)nc2ccccc21	1.12µM	1µM	?	?	?	.
Cc1ccc(CNC(=O)CN2NS(=O)(=O)c3ccccc3C2=O)cc1	/	/	.	.	/	.
Nc1ncnc(Nc2ccccn2)c1[N+](=O)[O-]	.	.	.	23µM	?	.
CNC(=S)Nc1ccc(OC(F)(F)F)cc1	10µM	7.08µM	.	.	.	.
CCCOc1ccc(-c2nc(N3CCN(CC)CC3)c3ccccc3n2)cc1	.	.	?	29.1µM	.	-56.7
Clc1nc(-c2ccccc2)c2ccccc2n1	.	.	.	.	.	.
Cc1cc(C)cc(C(=O)Nc2c(C(=O)Nc3ccccc3F)oc3ccccc23)c1	/	/	?	.	/	/
c1ccc2c(c1)NC1(CCCC1)n1c-2nc2ccccc21	.	.	?	?	?	-79
CCOc1ccc(CNc2ncc(-c3ccccc3)n2C)cc1	.	.	.	?	.	.
Cc1cccc(N2CCN(C(=O)CS(=O)(=O)Cc3nc(-c4ccccc4F)oc3C)CC2C)c1 (stereo unspecified)	?	.	?	?	?	.
CC(C)NC(=O)N1CC[C@@]2(CCCN(C(=O)c3ccncc3)C2)C1	.	.	.	.	/	/
Cc1ccc(C)c(S(=O)(=O)Nc2ccc(-n3cnnn3)cc2)c1	/	/	?	?	.	.
O=C(O)c1ccc(/C=C2\CCCc3c2nc2ccccc2c3C(=O)O)cc1	.	.	.	.	.	.
COC(=O)c1ccc(NC(=S)NC(=O)C2CCC2)cc1	?	11.2µM	.	.	?	.
O=C(COc1ccc(S(=O)(=O)N2CCOCC2)cc1Cl)NC1CCCCC1	.	.	?	.	.	.
SMILES	Gal4-VP16 FLuc	RORgamma inh	TDP1 cell CPT	TDP1 cell noCPT	ELG1 repair inh	IL1B secr inh
COCCN(C(=O)CCC(=O)Nc1ccccn1)C(C(=O)NCCC(C)C)c1ccc(C)cc1 (stereo unspecified)	.	.	.	.	.	.
CN1CCN(CC(=O)N/N=C\c2c[nH]c3ccccc23)CC1	22µM	?	/	/	?	/
Cc1nn(-c2ccccc2)c2nc(C3CC3)cc(C(=O)NCc3ccccc3Cl)c12	/	/	?	23µM	/	/
CC(C)(C)c1ccc(C(=O)CS(=O)(=O)c2ccccc2)cc1	.	.	?	16.4µM	?	.
CCOC(=O)N1CCN(c2c(N3CCN(c4cccc(C(F)(F)F)c4)CC3)c(=O)c2=O)CC1	.	.	.	.	.	.
Cc1cccc(N2CCN(CC(O)COc3ccc(Cl)cc3)CC2)c1 (stereo unspecified)	.	.	?	13µM	.	?
CCCS(=O)(=O)c1cnc(C2COc3ccccc3O2)nc1N (stereo unspecified)	1.3µM	0.63µM	?	16µM	?	.
O=C(OCC(=O)N1CCN(S(=O)(=O)c2ccc(Cl)cc2)CC1)c1ccc([N+](=O)[O-])o1	.	.	18µM	?	.	?
CCC(CO)Oc1cc(NC(=O)c2ccc(C)cc2)c2ncn(C(C)C)c2c1 (stereo unspecified)	/	/	23.1µM	?	?	?
COc1cccc(-c2csc(N3CCN(C(=O)C4CCCCC4)CC3)n2)c1	.	?	?	?	?	-73
Cc1c(NC(=O)Nc2ccccc2C(F)(F)F)sc2nc3n(c(=O)c12)CCC(C)CC3 (stereo unspecified)	/	/	21µM	13µM	/	/
CC(=O)c1ccc(S(=O)(=O)NC2CC(=O)N(c3ccc(C)c(C)c3)C2)cc1 (stereo unspecified)	/	/	15µM	15µM	.	.
O=C(O)C1CCCCC1C(=O)Nc1ccc(S(=O)(=O)N2CCOCC2)cc1 (stereo unspecified)	/	/	.	.	/	.
C#CCOCCOCCOCCNc1nc(N2CCN(C(=O)CCCCCCCCCCNC(=O)Cn3cc(C[C@@H](C)O)nn3)CC2)nc(N2CCN(C(=O)CCCCCCCCCCNC(=O)[C@@H]([C@H](C)O)n3cc(C)nn3)CC2)n1	/	/	7.31µM	7.31µM	?	.
CN1CCN(C2=Cc3ccccc3Sc3cc(F)c(F)cc32)CC1	7.9µM	7.9µM	?	?	.	-62
O=C(CNC(=O)c1ccc(Br)cc1)N/N=C/c1ccc[nH]1	.	.	.	.	.	.
O=C(/C=C/[C@H]1O[C@@H](n2ccc(=O)[nH]c2=O)[C@H](O)[C@@H]1O)NCCN1CCCCC1	/	/	.	.	/	.
CCC(C)C(NC(=O)C1CCC(C)CC1)C(=O)NCCc1ccc(S(N)(=O)=O)cc1 (stereo unspecified)	.	.	.	.	.	.

Source: PubChem (National Center for Advancing Translational Sciences (NCATS))
